CYP2C9 activ: increases human cytochrome P450 2C9 activity. P11712. recombinant CYP2C9, luciferin-H conversion, luminescence; stronger effect = higher value; factor 1 = untreated enzyme, 0 = blocked. activation factor at 5 µM. 1.4% of 96,000 active;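 active means activation factor of 2 or more for CYP2C9 at a 5 µM dose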;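 further: 0 = sulfaphenazole-blocked wells and 1 = vehicle-only wells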
CYP2C19 inhib: inhibitors of human CYP2C19 | AID 778 | 21% of 96,000 active | inhibition, % at 5 µM | P33261 | CYP2C19 Supersomes, luciferin-H EGE luminescence, 30 min;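 active means CYP2C19 inhibition above a set limit at 5 µM in the primary screen, cut at about 50% in these data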;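 further: plate controls were negative control wells for no effect and 2.5 mM tranylcypromine positive control for full effect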
Target sequence (P33261 whole entry, looked up): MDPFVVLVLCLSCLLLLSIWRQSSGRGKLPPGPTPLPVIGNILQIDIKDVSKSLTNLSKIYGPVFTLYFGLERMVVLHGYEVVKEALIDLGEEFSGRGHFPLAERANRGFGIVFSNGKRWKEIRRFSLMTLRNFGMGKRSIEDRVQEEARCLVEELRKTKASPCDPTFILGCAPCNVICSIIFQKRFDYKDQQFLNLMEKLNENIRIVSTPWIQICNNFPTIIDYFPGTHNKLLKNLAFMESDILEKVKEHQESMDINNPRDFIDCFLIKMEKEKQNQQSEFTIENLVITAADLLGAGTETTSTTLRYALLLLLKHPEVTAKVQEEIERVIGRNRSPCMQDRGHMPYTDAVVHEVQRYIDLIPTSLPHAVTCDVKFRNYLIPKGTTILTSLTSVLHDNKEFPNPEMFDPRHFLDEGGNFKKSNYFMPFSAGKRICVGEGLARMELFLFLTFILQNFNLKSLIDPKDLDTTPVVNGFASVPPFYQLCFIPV
CYP2C9 inh: inhibitors of human CYP2C9 | P11712 | CYP2C9 Supersomes, luciferin-H conversion, luminescence | inhibition, % at 5 µM | 20% of 96,000 active | AID 777;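 active means blocking of liver enzyme CYP2C9 beyond about 50% at 5 µM, limit read from the data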
MRP resist rev: reverses drug resistance mediated by MRP. H69AR cells + 2 uM doxorubicin, CellTiter-Glo, 72 h. differential viability (reversal), % at 10 µM. 0.04% of 85,000 active;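 active means viability drop by adding the cancer drug above about 55%, with treated viability meeting a 40% cutoff, limit read from the data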;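 further: viability without doxorubicin minus viability with 2 µM doxorubicin for each compound; larger differential means the compound sensitizes cells more to doxorubicin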
CYP2C19 act: cytochrome P450 2C19 (human) activation | P33261 | recombinant CYP2C19, luciferin-H EGE luminescence; stronger effect = higher value; 0 = fully inhibited enzyme, 1 = untreated enzyme | activation factor at 5 µM | 96,000 tested, under 10 active | AID 1025;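 active means activation factor of at least 2 at 5 µM in the primary screen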;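 further: 0 = wells with 2.5 mM tranylcypromine and 1 = vehicle-only wells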
MRP-1 activ: activators of MRP-1; AID 799; viability increase, % at 10 µM; 0.61% of 140,000 active; H69AR cells + doxorubicin, viability rescue, CellTiter-Glo;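 active means viability gain under doxorubicin at or above a set limit, the compound median plus 3 SD, cut at about 4.7% in these data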;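 further: MRP-1 overexpressing cells given doxorubicin 25 µM after compound pretreatment; 18-22 h compound pretreatment then 72 h with doxorubicin before readout; 0% = doxorubicin-only wells and 100% = vehicle-treated cells without doxorubicin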
Starred values were filed as active, the others as inactive; nt = not tested or not shown. This is a sample that favours compounds with a hit; in the whole collection about 21% have one here.

SMILES | CYP2C9 activ | CYP2C19 inhib | CYP2C9 inh | MRP resist rev | CYP2C19 act | MRP-1 activ
CCC(C)NC(=O)C1=C(C)C(=O)OC12CCC(C)CC2 (stereo unspecified) | 0.6 | 82* | 39 | 12 | 0.2 | 0
O=C(CCSc1ccccc1)NCCN1CCOCC1 | 1 | 49 | -2 | -3 | 0.5 | -1
O=C(CC1CCCCC1)NCc1cn2ccsc2n1 | 0.5 | 37 | 53* | 1 | 0.6 | -2
O=C(CSC1=NCCS1)NC1CCCC1 | 1 | 26 | 0 | -4 | 0.7 | -3
CCc1ccccc1NC(=O)CSC1=C(C#N)C(c2ccc3c(c2)OCO3)C2=C(CCCC2=O)N1 (stereo unspecified) | 0.2 | 51* | 80* | -3 | 0.5 | 0
COC(=O)c1c[nH]n2c(=O)c(Cc3ccc(F)cc3Cl)c(C)nc12 | 0.3 | 42 | 71* | -7 | 0.6 | -3
Cc1ccc(Cc2nnc3n(-c4ccccc4)nc(C(=O)c4ccccc4)n3c2=O)cc1 | nt | nt | nt | -49 | nt | -6
CC(NC(=O)c1ccccc1)C(c1cccs1)N1CCOCC1 (stereo unspecified) | 0.6 | 57* | 45 | 11 | 0.4 | -1
COc1ccc(C)cc1NC(=O)CN1CCN(C/C=C/c2ccccc2)CC1 | 0.3 | 88* | 67* | nt | 0.1 | -1
COc1ccc(N(CC(=O)NCC2CCCO2)C(=O)CCC(=O)Nc2nccs2)cc1 (stereo unspecified) | nt | nt | nt | 7 | nt | -1
C/C(=N\Nc1ccc([N+](=O)[O-])cc1[N+](=O)[O-])C(C)(C)C(C(=O)O)C(=O)O | nt | nt | nt | nt | nt | -1
CC(C)(C)C1CCC(OC(=O)c2ccncc2)CC1 (stereo unspecified) | 0.1 | 99* | 94* | -16 | 0 | 2
COc1cc(OC)c2c(C)c(Cl)c(=O)oc2c1 | 1.1 | 4 | -10 | 16 | 1 | -2
Cc1ccc(S(=O)(=O)NCC(c2ccccc2)N2CCN(CCC#N)CC2)cc1 (stereo unspecified) | 1 | 76* | 2 | -4 | 0.2 | -2
COc1ccc(S(=O)(=O)Cc2ccc(C(=O)N3CCN(C(=O)c4ccco4)CC3)o2)cc1 | 0.2 | 18 | 80* | -9 | 0.8 | -2
CCN1CCCc2cc(CN(CCN3CCOCC3)C(=O)Nc3ccc(C)c(C)c3)ccc21 | 0.5 | 57* | 48 | 13 | 0.4 | -4
C=CCNc1sc(C(=O)c2ccc(Br)s2)c(N)c1C#N | 0.4 | 18 | 63* | 19 | 0.8 | 1
COc1cc(C)nc(Oc2ccc(=O)n(C)n2)n1 | 0.9 | -5 | 10 | -11 | 1.1 | -4
COc1ccc(C2C(C(=O)NCc3cccnc3)c3ccccc3C(=O)N2C)cc1OC (stereo unspecified) | 0.3 | -14 | 70* | 1 | 1.1 | -4
COc1cc2c(C#N)c(N3CCc4ccccc4C3)nc(N)c2c(N)n1 | 0.2 | 81* | 85* | 4 | 0.2 | -6
C=CCn1c(SCC(=O)Nc2ncc(Cc3cc(C(F)(F)F)ccc3Cl)s2)nnc1-c1ccncc1 | 0.8 | 38 | 21 | nt | 0.6 | 0
COc1ccc(NC(=O)CN2CCN(c3ccccc3F)CC2)cc1 | 0.3 | 55* | 68* | -5 | 0.4 | -2
Cc1ccc(OCC(=O)N2CCC(N3CCCCCC3)CC2)cc1 | 1.1 | -1 | -8 | 6 | 1 | -1
CCN(CC)S(=O)(=O)c1ccc(NC(=O)c2ccccc2N(C)S(C)(=O)=O)cc1 | 0.4 | 6 | 61* | 4 | 0.9 | -3
COc1cc(/C=C(/C#N)c2nc3ccccc3[nH]2)ccc1Oc1ncccc1[N+](=O)[O-] | 0.3 | 62* | 66* | nt | 0.4 | -1
SMILES | CYP2C9 activ | CYP2C19 inhib | CYP2C9 inh | MRP resist rev | CYP2C19 act | MRP-1 activ
O=C(OCc1ccco1)c1ccc(S(=O)(=O)N2CCCCC2)cc1 | 1.2 | -19 | -24 | 4 | 1.2 | -2
O=c1cc(CN2CCN(C/C=C/c3ccccc3)CC2)c2cc(O)ccc2o1 | 0.7 | 18 | 35 | 18 | 0.8 | -3
Cc1cccc(NC(=O)c2ccc([N+](=O)[O-])s2)c1C | nt | nt | nt | nt | nt | -2
C=CCn1c(=O)c2ccccc2n2c(SCc3c(C(=O)OCC)oc4ccccc34)nnc12 | 0.4 | 59* | 60* | 53 | 0.4 | nt
COc1ccc(S(=O)(=O)NCC(=O)O)cc1C(=O)NC1CCCCC1 | nt | nt | nt | nt | nt | -2
O=C1C2C3C=CC(C3)C2C(=O)N1c1cccnc1 (stereo unspecified) | 1.1 | -10 | -10 | 0 | 1.1 | 0
COC(=O)c1cc(NC(=O)c2c(F)c(F)c(F)c(F)c2F)cc(C(=O)OC)c1 | nt | nt | nt | nt | nt | -4
COc1ccc(OC)c(S(=O)(=O)Nc2ccc(O)c(Sc3ncn[nH]3)c2)c1 | 0.6 | 80* | 43 | nt | 0.2 | -1
